target: TNKS 174-649, O95271
Sequence (O95271 174-649): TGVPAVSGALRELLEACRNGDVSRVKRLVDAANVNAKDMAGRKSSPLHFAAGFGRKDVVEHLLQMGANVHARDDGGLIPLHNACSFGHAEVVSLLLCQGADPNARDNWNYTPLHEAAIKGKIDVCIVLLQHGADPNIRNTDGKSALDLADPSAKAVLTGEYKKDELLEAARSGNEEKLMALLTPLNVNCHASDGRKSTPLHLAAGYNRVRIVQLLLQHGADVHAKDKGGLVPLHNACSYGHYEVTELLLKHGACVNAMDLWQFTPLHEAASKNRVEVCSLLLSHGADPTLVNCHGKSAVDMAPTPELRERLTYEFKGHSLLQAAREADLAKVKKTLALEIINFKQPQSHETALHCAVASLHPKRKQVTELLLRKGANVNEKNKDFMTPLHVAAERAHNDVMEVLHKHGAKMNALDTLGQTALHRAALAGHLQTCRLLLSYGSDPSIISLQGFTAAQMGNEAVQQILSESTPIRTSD

Binder | selected by phage display
HGDGEVRQPPVGIAVA [BAHCC1, Q9P281] | confidence 2 (active)
LDMHTVTREEGEGMET [GCC2, Q8IWJ2] | confidence 3 (active)
QYVTREPPEGSLLDVD [FAM83H, Q6ZRV2] | confidence 2 (active)
IGRISAEGGEQVERVV [APOL2, Q9BQE5] | confidence 3 (active)
GGGPDRLEPEMVRMVV [NAB2, Q15742] | confidence 2 (active)
VPGLGGPGESRHEPLG [HOXA13, P31271] | confidence 2 (active)
LFLPRTEADGKSYVKY [ENDOG, Q14249] | confidence 4 (active)
LPPAEAVRWAPVGAVA [RUNDC1, Q96C34] | confidence 4 (active)
REAPEGMASSLGALNL [CACNA1S, Q13698] | confidence 4 (active)
ERSSGDGEELERLTKP [SLC35A5, Q9BS91] | confidence 3 (active)
RTESIRWLIPGQEQEH [TXNDC15, Q96J42] | confidence 3 (active)
AQQALERTPGDGLATM [THAP4, Q8WY91] | confidence 3 (active)
RVVDGAEMALPGLATQ [KIF26B, Q2KJY2] | confidence 2 (active)
QERLIPLGHASKSAPM [ERRFI1, Q9UJM3] | confidence 2 (active)
DELRMEPLGLEGLNML [CRTC2, Q53ET0] | confidence 3 (active)
PGSLREDPLGEAQPQI [INPP5K, Q9BT40] | confidence 4 (active)
RGLVDGGEAVEARLRD [CGN, Q9P2M7] | confidence 3 (active)
DYVLTYNYEGRGSPAG [DSC3, Q14574] | confidence 2 (active)

Binder | selected by phage display
SLIERGAAAGSEDAVK [SPTAN1, Q13813] | confidence 2 (active)
AQVLSQRLEAEGLSTL [LENG9, Q96B70] | confidence 2 (active)
QGLLHEAGSTDDRIVV [SPNS1, Q9H2V7] | confidence 2 (active)
GGLDGPRLAIPGMDGG [PAN3, Q58A45] | confidence 3 (active)
RQEALGAEHNSSALLP [AKAP13, Q12802] | confidence 3 (active)
SPQFVGNLRESPLGQE [CCNH, P51946] | confidence 2 (active)
EERPEVLGQRSTDVVD [STK36, Q9NRP7] | confidence 2 (active)
LSTGYLQIAERREPIG [DTNBP1, Q96EV8] | confidence 4 (active)
SVERMGSGIERMGPLG | confidence 4 (active)
GGRTPAARDSIVREVI [MTHFD1L, Q6UB35] | confidence 2 (active)
EPWLDRVIQGSSTSSS [DIP2A, Q14689] | confidence 3 (active)
SVLQPGIAMETRGLAD [CNGA3, Q16281] | confidence 2 (active)
QTIERMGSGVERMGPA | confidence 3 (active)
VTSSPIRGAGDGMETE [BLZF1, Q9H2G9] | confidence 2 (active)
DIRGLAAGSAETLPAN [PPFIA1, Q13136] | confidence 2 (active)
TLNERLAAEGQAIDGA [WDR37, Q9Y2I8] | confidence 3 (active)
DGVARTPPVGMSGQVA [KIF26A, Q9ULI4] | confidence 3 (active)

target: TLN1 309-401, Q9Y490
Sequence (Q9Y490 309-401): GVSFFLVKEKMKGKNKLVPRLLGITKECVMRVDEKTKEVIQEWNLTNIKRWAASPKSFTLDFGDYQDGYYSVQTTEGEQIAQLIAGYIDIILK

Binder | selected by phage display
GLYPIIWQYPNGTHAY [JMJD1C, Q15652] | confidence 2 (active)
DLIFTDSKLYIPLEYR [TPTE, P56180] | confidence 4 (active)
AHLWFDNQIFVADTSE [ATP12A, P54707] | confidence 3 (active)
TTGGGWVISRIFDSGY [FMO1, Q01740] | confidence 4 (active)
AVVWIDSTLHQPMFLL [OR52W1, Q6IF63] | confidence 2 (active)
SQSDDGPIMWVRPGEQ [RSBN1, Q5VWQ0] | confidence 2 (active)
EEESMFFSNPLFLASP [PSD4, Q8NDX1] | confidence 2 (active)
WTFSPLTETEMQITAV [PRUNE2, Q8WUY3] | confidence 2 (active)
ALPSTWIENKLYGMSD [RET, P07949] | confidence 4 (active)
QWVTSPLHSPTLKDAH [ARHGAP31, Q2M1Z3] | confidence 4 (active)
EDLKWLWYENRIYVLG [NEMP2, A6NFY4] | confidence 2 (active)

target: SUMO1 1-101, P63165
Sequence (P63165 whole entry): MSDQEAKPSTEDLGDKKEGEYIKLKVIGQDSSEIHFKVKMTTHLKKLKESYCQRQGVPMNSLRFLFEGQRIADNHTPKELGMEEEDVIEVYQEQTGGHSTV

Binder | selected by phage display
GIQYIDLSSDSEDVVS [SMARCAD1, Q9H4L7] | confidence 4 (active)
AEVVDLTVDEDEPTVV [RNF111, Q6ZNA4] | confidence 2 (active)
SPAEVVDLTLDEDSRR [C18orf25, Q96B23] | confidence 4 (active)
PGADVVDLTLDSSSSS [PIAS4, Q8N2W9] | confidence 2 (active)
ALENRVAVLENQNKTL [CREB1, P16220] | confidence 2 (active)
DDDEPIFVGEISSSKP [ZNF280D, Q6N043] | confidence 2 (active)
DDDDVVFIESIQPPSI [ZMYM5, Q9UJ78] | confidence 3 (active)
EEEDDVVFVSSKPGSP [TTF2, Q9UNY4] | confidence 2 (active)
VEVIDLTIESSSDEED [PIAS3, Q9Y6X2] | confidence 4 (active)
DEIVDLTAESLEPVVV [RNF4, P78317] | confidence 2 (active)

target: SIN3A 295-383, Q96ST3
Sequence (Q96ST3 295-383): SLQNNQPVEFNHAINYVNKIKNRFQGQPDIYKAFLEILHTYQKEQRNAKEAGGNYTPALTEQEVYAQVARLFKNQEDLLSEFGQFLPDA

Binder | selected by phage display
GDWLTMLREASDEIVA [WWC2, Q6AWC2] | confidence 2 (active)
AGGDLAGLLEALSDMG [NFKB2, Q00653] | confidence 2 (active)
MAFSELLDLVGGLGRF [SLC22A12, Q96S37] | confidence 2 (active)
IEALLEAGQARDAQDV [RRBP1, Q9P2E9] | confidence 2 (active)
LWEDLLHAAEAHSSAT [PHTF2, Q8N3S3] | confidence 2 (active)
SGTAGAALLALLAALA [EGFR, P00533] | confidence 2 (active)

— paper PMC8769072, “Proteome‐scale mapping of binding sites in the unstructured regions of the human proteome” (Molecular Systems Biology, 2022)
